Assay results as given in publication PMC5540273 (PLoS ONE, 2017).

Experiments:
Details in all cases: concentration: 1 μM, replicates: in singlicate; n = 1
[1] = tested on: MAP3K15
[2] = tested on: MAP3K1
[3] = tested on: MAP3K2
[4] = tested on: MAP3K3
[5] = tested on: MAP3K4
[6] = tested on: MAP4K2
[7] = tested on: MAP4K3
[8] = tested on: MAP4K4
[9] = tested on: MAP4K5
[10] = tested on: MAPKAPK2
[11] = tested on: MAPKAPK5
[12] = tested on: MARK1
[13] = tested on: MARK2
[14] = tested on: MARK3
[15] = tested on: MARK4
[16] = tested on: MAST1
[17] = tested on: T1, MEK1
T1 construct: gene MAP2K1

[18] = tested on: T2, MEK2
T2 construct: gene MAP2K2

[19] = tested on: T3, MEK3
T3 construct: gene MAP2K3

[20] = tested on: T4, MEK4
T4 construct: gene MAP2K4
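Note: KINOMEscan kinase panel screen.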

Row | Structure (SMILES) | %Inh [1] | %Inh [2] | %Inh [3] | %Inh [4] | %Inh [5] | %Inh [6] | %Inh [7] | %Inh [8] | %Inh [9] | %Inh [10] | %Inh [11] | %Inh [12] | %Inh [13] | %Inh [14] | %Inh [15] | %Inh [16] | %Inh [17] | %Inh [18] | %Inh [19] | %Inh [20]
1 | COCCOCCOc1cc2ncc3c4ccc(C#N)cc4[nH]c3c2cc1OC | 65% | 0% | 0% | 4% | 17% | 11% | 39% | 42% | 19% | 0% | 0% | 0% | 13% | 7% | 0% | 69% | 48% | 80% | 12% | 0%
2 | COc1cc2c(cc1OCCN1CCNCC1)ncc1c3ccc(C#N)cc3[nH]c21 | 90.1% | 33% | 4% | 14% | 7% | 51% | 8% | 32% | 5% | 0% | 0% | 0% | 8% | 0% | 0% | 83% | 34% | 57% | 34% | 18%
3 | Fc1ccc(-c2ncn(C3CCNCC3)c2-c2ccnc(Oc3ccc(-c4ccccc4)cc3)n2)cc1 [SB-245391] | 22% | 25% | 22% | 29% | 14% | 44% | 3% | 9% | 26% | 0% | 0% | 25% | 23% | 23% | 25% | 36% | 15% | 19% | 18% | 15%
4 | COc1cccc(C2=C(Nc3ccc(Cl)c(C(=O)O)c3)C(=O)NC2=O)c1 [SB-390769] | 24% | 13% | 100% | 0% | 29% | 100% | 0% | 100% | 100% | 26% | 0% | 0% | 0% | 0% | 13% | 0% | 0% | 0% | 0% | 97.4%
5 | c1ccc(Oc2ccc(Nc3ccnc4cc(-c5ccc(CNCCN6CCOCC6)o5)ccc34)cc2)nc1 [GW567145] | 0% | 9% | 1% | 0% | 0% | 0% | 0% | 9% | 56% | 0% | 0% | 0% | 0% | 0% | 0% | 34% | 90.8% | 94.2% | 0% | 0%
6 | COc1cc(Nc2nccc(-c3c(-c4cccc(NC(=O)c5c(F)cccc5F)c4)nn4ncccc34)n2)cc(OC)c1OC [GSK327238] | 0% | 11% | 95.4% | 92.9% | 88% | 12% | 83% | 67% | 98.8% | 7% | 0% | 53% | 18% | 30% | 56% | 0% | 98.5% | 98.4% | 12% | 46%
7 | COc1ccc(Nc2nccc(N3CCC(NC(=O)Nc4cccc(OC)c4)C3)n2)cc1 (stereo not shown) [GSK1379742] | 0% | 0% | 0% | 0% | 23% | 0% | 5% | 0% | 0% | 9% | 0% | 0% | 0% | 0% | 0% | 23% | 0% | 0% | 0% | 24%
8 | CC(=O)N1CCN(c2ccc(Nc3nccc(-c4sc(C(C)C)nc4-c4cccc(NS(=O)(=O)c5cccc(Cl)c5)c4)n3)cn2)CC1 [GSK1660437] | 16% | 12% | 0% | 7% | 0% | 8% | 10% | 13% | 54% | 19% | 0% | 0% | 0% | 0% | 12% | 0% | 1% | 0% | 23% | 99.2%
9 | Cl.c1ccc(-c2ccc3c(Nc4ccc5[nH]ccc5c4)ccnc3c2)nc1 [GW440138] | 0% | 1% | 0% | 0% | 9% | 46% | 0% | 12% | 0% | 9% | 0% | 0% | 0% | 0% | 0% | 0% | 0% | 0% | 0% | 0%
10 | CN1CCN(Cc2cccc(-c3ccc4c(Nc5ccc(Oc6ccccc6)cc5)ccnc4c3)c2)CC1 [GW578342] | 0% | 0% | 0% | 0% | 15% | 0% | 0% | 0% | 0% | 3% | 0% | 0% | 5% | 0% | 0% | 47% | 54% | 55% | 0% | 9%
11 | CN(C)Cc1ccc(-c2ccc3c(Nc4ccc(Oc5ccccn5)cc4)ccnc3c2)o1 [GW567148] | 0% | 14% | 0% | 0% | 0% | 5% | 0% | 6% | 61% | 3% | 0% | 2% | 0% | 0% | 13% | 11% | 94.7% | 96.8% | 0% | 26%
12 | O=C(Nc1n[nH]c2nc(-c3ccc(O)cc3)ccc12)C1CC1 [SB-710363] | 32% | 10% | 13% | 30% | 0% | 41% | 0% | 53% | 0% | 0% | 4% | 0% | 38% | 0% | 0% | 36% | 0% | 8% | 36% | 10%
13 | Nc1ncnc2c1nc(-c1ccccc1)n2-c1ccccc1 [SKF-97293] | 22% | 34% | 28% | 14% | 35% | 18% | 3% | 0% | 2% | 0% | 0% | 27% | 0% | 39% | 33% | 47% | 15% | 14% | 50% | 35%
14 | Cl.Cl.NCC(C(=O)Nc1cc(Br)c(-c2ccnc3[nH]ccc23)s1)c1ccccc1 (stereo not shown) [GSK1269851] | 0% | 17% | 13% | 0% | 63% | 13% | 0% | 20% | 0% | 0% | 0% | 0% | 55% | 0% | 0% | 13% | 1% | 0% | 50% | 11%
15 | Cc1cccc(Nc2nc(N[C@H]3CCNC3)ncc2C(N)=O)c1.Cl [GSK2197149] | 0% | 0% | 88% | 60% | 45% | 88% | 40% | 73% | 33% | 0% | 0% | 0% | 19% | 0% | 4% | 0% | 31% | 31% | 85% | 66%
16 | O=C(Nc1n[nH]c2cc(-c3ccoc3)ccc12)C1CC1 [SB-738481] | 10% | 0% | 3% | 50% | 17% | 2% | 0% | 10% | 0% | 0% | 10% | 11% | 15% | 0% | 0% | 37% | 2% | 18% | 23% | 3%
17 | O=C(Nc1cccc(Oc2ccc3nc(NC(=O)C4CC4)cn3n2)c1)c1ccccc1C(F)(F)F | 0% | 0% | 0% | 8% | 26% | 0% | 64% | 8% | 29% | 0% | 0% | 0% | 6% | 21% | 12% | 0% | 69% | 82% | 17% | 0%
